# Screening results from PubChem BioAssay.
# Hits are enriched below; roughly 7.3% of the tested compounds scored in any of these assays.
# FLuc inh = Firefly luciferase inhibition profiling of diverse chemical library using quantitative high-throughput screening. purified P. pyralis luciferase, luminescence, biochemical. Potency, µM (doses to about 115 µM), hits mostly inhibitors. actives 2.5% (n = 76,000); further: potency means the concentration at half of the fitted maximal effect; nearly all actives have a fitted effect of over 65% in size
# Target sequence (P08659 whole entry, looked up): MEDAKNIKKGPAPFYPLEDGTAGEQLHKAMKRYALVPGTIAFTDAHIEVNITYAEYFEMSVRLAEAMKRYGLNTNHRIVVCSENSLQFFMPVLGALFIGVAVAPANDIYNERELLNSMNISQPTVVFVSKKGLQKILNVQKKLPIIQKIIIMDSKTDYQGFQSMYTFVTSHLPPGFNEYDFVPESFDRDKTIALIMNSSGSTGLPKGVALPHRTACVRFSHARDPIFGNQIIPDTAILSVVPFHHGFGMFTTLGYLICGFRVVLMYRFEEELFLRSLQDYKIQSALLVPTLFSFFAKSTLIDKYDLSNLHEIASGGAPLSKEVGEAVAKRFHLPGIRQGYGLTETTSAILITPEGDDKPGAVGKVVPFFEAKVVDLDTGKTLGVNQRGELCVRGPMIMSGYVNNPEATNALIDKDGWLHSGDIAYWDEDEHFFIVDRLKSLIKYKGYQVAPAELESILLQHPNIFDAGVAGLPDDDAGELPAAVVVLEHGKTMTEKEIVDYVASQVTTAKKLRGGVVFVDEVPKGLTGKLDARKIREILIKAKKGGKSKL
#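 Purified 10nM P. pyralis luciferase with 10uM D-luciferin and 10uM ATP in 50mM Tris acetate pH 7.5, 10mM Mg acetate, 0.01% Tween-20, 0.05% BSA. qHTS titration; luminescence read by CCD imager.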
# HEK293 tox = Cytotoxic Profiling in HEK 293 Cell Line of Diverse Libraries Using Quantitative High-Throughput Screening. HEK 293 viability, ATP luminescence (CellTiter-Glo), 48-72 h. Potency, µM (titrated, usually from 115 µM), for inactives: at the top dose activity change, negative = cytotoxicity, actives largely listed as inhibitors. actives 6.6% (n = 94,000). AID 1345083, 2018; further: potency means the concentration at half of the fitted maximal effect; nearly all actives have a fitted effect of over 60% in size
#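 HEK 293 cells at 250 cells/well were exposed to compounds by pintool transfer for 48 or 72 hr at 37 degree Celsius, 5% CO2. Viability was read as ATP-coupled luminescence with CellTiter-Glo after 10 min at room temperature.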
# HEK293 viab = GF-AFC viability counterscreen for inhibitors of alpha-synuclein gene (SNCA) expression; HEK-293-SNCA-luc viability, GF-AFC fluorescence, 24 h; Potency, µM (doses to about 57.1 µM), inactives show top-dose activity change, negative = cytotoxicity, hits mostly cytotoxic; actives 0.12% (n = 150,000); AID 1671193, 2021;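 further: potency means the concentration at half of the fitted maximal effect; 0% = DMSO-treated cells and -100% = medium-only wells without cells; nearly all actives have a fitted effect of over 30% in size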
#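 HEK-293-SNCA-luc cells (1500/well) plated 24 h, then exposed 24 h to a dilution series; GF-AFC added 30 min at 37C, fluorescence 405/540 nm; normalised to medium-only and DMSO wells, Hill fit.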
# 3T3 cytotox = Cytotoxic Profiling in NIH 3T3 Cell Line of Diverse Libraries Using Quantitative High-Throughput Screening | NIH 3T3 viability, CellTiter-Glo ATP luminescence, 48-72 h | Potency, µM (titrated, usually from 96.7 µM), without a hit: top-dose activity change, negative = cytotoxicity, hits mostly inhibitors | actives 4.3% (n = 94,000); further: potency means the concentration at half of the fitted maximal effect; nearly all actives have a fitted effect of over 55% in size
#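 ATP-dependent luminescence (CellTiter-Glo) served as the viability signal for NIH 3T3 cells treated with compound for 48 or 72 hr at 37 °C.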
# IP6K1 inhibitor = Primary qHTS assay for small molecule inhibitors of Inositol hexaphosphate kinase 1 (IP6K1); IP6K1 kinase, ADP-Glo luminescence, 2 h; stronger effect = lower value; actives 0.81% (n = 140,000); AID 1645851, 2021; Inositol hexakisphosphate kinase 1 (Homo sapiens), Q92551; activity change, % (series mostly up to about 58 µM); in the data active means activity change below about -25%
#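 ADP-Glo luminescence measures ADP made by human IP6K1 during a 2 h RT reaction with ATP/IP6 (mix at 1.3 mM/130 uM); top library doses 57.5 and 19.1 uM final.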
# SNCA expr inhib = Primary qHTS assay for inhibitors of alpha-synuclein gene (SNCA) expression; HEK-293 SNCA-luciferase knock-in, luminescence, 24 h; Potency, µM (titrated, usually from 57.2 µM), inactives show at the highest dose activity change, negative = inhibition, hits mostly inhibitors; actives 0.17% (n = 140,000); AID 1671194, 2021;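 further: potency means the concentration at half of the fitted maximal effect; plate controls were DMSO cells for no effect and cell-free wells for full effect; nearly all actives have a fitted effect of over 45% in size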
# IP6K1 inh cnf = Confirmatory qHTS assay for small molecule inhibitors of Inositol hexaphosphate kinase 1 (IP6K1); shares compounds with IP6K1 inhibitor; Potency, µM (top dose mostly 49 µM), without a hit: at the highest dose activity change, negative = inhibition, hits mostly inhibitors; actives 13% (n = 1,200); recombinant IP6K1 kinase, ADP-Glo luminescence, 2 h; further: potency means the concentration at half of the fitted maximal effect; nearly all actives have a fitted effect of over 65% in size
# Numbers without * were called inactive; i = inactive; ? = inconclusive; . = no result shown; [ ] = dose if it differs, or a comment. Unless noted, the call rests on the fitted dose curve; in most records, active means well fitted curve in the direction sought with a large enough effect; inconclusive means small, poorly fitted or top-dose-only effect, or another doubt; inactive means no such curve, though single readings can be large; an effect the other way counts as inactive or inconclusive. Unless noted, on the % scale 0 is the no-effect control and ±100 the full control effect.
SMILES,FLuc inh,HEK293 tox,HEK293 viab,3T3 cytotox,IP6K1 inhibitor,SNCA expr inhib,IP6K1 inh cnf
Cc1cccc(CN2CCc3nc(N4CCN(c5ccccn5)CC4)ncc3C2)c1,.,.,17%,.,-27*,-19%,?
CC1=NN(c2ccccc2)C(=O)C1,.,.,5%,.,-32*,-29%[25.6 µM],-14%
O=C(O)COCCN1CCN(C(c2ccccc2)c2ccc(Cl)cc2)CC1 (centres undefined),.,.,-3%,.,10,-12%,.
O=C(NC1CCCN(c2cc(-c3ccccc3)[nH]n2)C1)c1ccc(Cl)cc1 (centres undefined),i,?,-22%,?,30,71%,.
O=C(NCCc1ccc(Cl)cc1)C1CCc2nnc(CN[S+](=O)([O-])c3ccccc3Cl)n21 (centres undefined),.,?,-16%,?,-4,21%,.
COc1cncc(Nc2cnc3ccc(-c4ccccc4)nn23)c1,i,-26%[172 µM],7%[87.6 µM],?,-36*,46%[87.6 µM],?
CNC(=O)[C@H]1C[C@H](Oc2ccccc2)CN1S(=O)(=O)c1ccc(OC)cc1,i,-2%,10%,i,20,4%,.
Cn1c(SCC(=O)Nc2ccccc2)nnc1-c1ccccc1,.,.,-7%,.,-34*,47%,-5%
O=C(c1ccoc1)N1CCCN(Cc2cn(-c3ccccc3)nn2)CC1,i,-2%,-13%,-1%,3,27%,.
CNC(=O)NCCc1ncc(C)n1C1CCCCCC1,i,2%,-10%,-3%,8,-7%,.
CCc1cnc2c(c1SCCC(C)C)c(=O)n(C)c(=O)n2C,.,.,5%,.,-28*,0%,-18%
Cn1nc(C2CCCC2)cc1NC(=O)c1ccccc1F,.,?,6%[87.6 µM],?,-1,87%[87.6 µM],.
O=Nc1c(-c2c(O)[nH]c3ccccc23)[nH]c2ccccc12,.,.,?,.,.,89%,1%
COc1ccc(-c2nc(-c3c(C)noc3C)cc3[nH]c(C)cc23)cn1,i,?,-16%[87.6 µM],?,-31*,48%[87.6 µM],?
CCOC(=O)c1cccc(NC(=O)N2Cc3ccccc3Oc3ncccc32)c1,.,.,?,.,-33*,-9%,-21%
COc1ccccc1-c1csc(CN2CC(C)(NC(=O)C3CC3)C2)n1,i,?,7%[87.6 µM],-26%[138 µM],6,62%[87.6 µM],.
C[C@@H](NC(=O)N1CCOC[C@H]1c1ncc(-c2ccc(OC(F)(F)F)cc2)[nH]1)c1ccccc1,i,?,-11%,?,1,-7%,.
CC(=O)c1ccc(NC(=O)CSc2nnc(N)s2)cc1,.,.,-3%,.,-31*,145%,-16%
COc1cc(/C=C(\C#N)C(=O)c2ccc(O)c(O)c2)cc(I)c1O,.,.,-16%,.,.,2%,2.1µM*
O=C1C[C@@H](c2ccc(O)cc2)Oc2cc(O)ccc21,.,.,-8%,.,-35*,.,?
COc1cc(S(=O)(=O)N2CCc3c(nc[nH]c3=O)C2)c(OC)cc1C,i,-3%,1%,-16%,-30*,16%,-4%
COCCCNc1ccc(C(=O)N2CCC(CN3CCCC3=O)CC2)cn1,i,4%,2%,i,-57*,-1%,-7%
CCCNC(=O)C1CCc2sc(C(=O)N(C)C)cc2C1 (centres undefined),i,0%,5%,-3%,35,12%,.
Cc1ccc(CNC(=O)c2cc3n(n2)CC(c2ccc(Cl)cc2)OC3)cc1 (centres undefined),i,?,-14%,?,7,?,.
CCn1c(C(=O)N(C2CC2)C2CC2)cc2c3c(ncn3C)c(Nc3cc(C)n(C)n3)nc21,.,.,?,.,-7,10%,-2%
SMILES,FLuc inh,HEK293 tox,HEK293 viab,3T3 cytotox,IP6K1 inhibitor,SNCA expr inhib,IP6K1 inh cnf
CC(C)c1nncn1C1CCN(S(=O)(=O)c2ccc(Br)s2)CC1,i,?,-1%,?,7,?,.
Cn1nnnc1Sc1ncnc2scc(-c3ccc4c(=O)ccoc4c3)c12,.,.,.,.,.,.,-17%
COc1ccc(-c2cccc(C(=O)N3CCC(NC(=O)c4ccccc4F)CC3)c2)nn1,.,-2%,.,-4%,-11,.,.
CN(Cc1ccccc1C(F)(F)F)C(=O)Nc1ccccc1,?,?,-21%[87.6 µM],?,-12,-5%[87.6 µM],.
CCC(=O)c1c(O)cc(O)cc1O,.,.,35%[23.9 µM],.,-29*,12%[25.6 µM],?
CCCC(=O)OCOC(=O)C1=C(C)NC(C)=C(C(=O)OC)C1c1cccc(Cl)c1Cl (centres undefined),.,.,12%[23.9 µM],.,7,-22%[25.6 µM],-6%
O=C(Nc1cccc(Cl)c1)C1CCCN1c1nc2ncccc2o1 (centres undefined),i,-18%,-16%,-28%,1,-28%,.
CC(C)C(=O)N1CCC2(CC1)CC(N(Cc1ccc(F)cc1)C1CC1)CCO2 (centres undefined),i,?,-3%,-24%,12,-13%,.
O=C(Nc1ccc(N2CCC(N3CCCCC3)CC2)c(C(=O)O)c1)c1ccccc1,.,.,4%,.,-37*,15%,?
Cc1ccc(O)c(N=Nc2ccccc2)n1,.,.,-2%,.,.,?,7.3µM*
COc1nc2nc(CC3CC3)n(C)c2cc1-c1ccc(N2CCOCC2)cc1,i,?,-1%[87.6 µM],?,6,58%[87.6 µM],.
